The list is not random: actives were taken first. Their share in the collection is about 2.8%.
WRN helicase inh-1 – blocks human WRN helicase | WRN helicase unwinding, fluorescent forked duplex, kinetic | Potency, µM (series often up to 114 µM), hits mostly inhibitors | 360,000 tested, 0.46% active | AID 651768; note: nearly all actives have a fitted effect of over 55% in size
Target sequence (Q14191 whole entry, looked up): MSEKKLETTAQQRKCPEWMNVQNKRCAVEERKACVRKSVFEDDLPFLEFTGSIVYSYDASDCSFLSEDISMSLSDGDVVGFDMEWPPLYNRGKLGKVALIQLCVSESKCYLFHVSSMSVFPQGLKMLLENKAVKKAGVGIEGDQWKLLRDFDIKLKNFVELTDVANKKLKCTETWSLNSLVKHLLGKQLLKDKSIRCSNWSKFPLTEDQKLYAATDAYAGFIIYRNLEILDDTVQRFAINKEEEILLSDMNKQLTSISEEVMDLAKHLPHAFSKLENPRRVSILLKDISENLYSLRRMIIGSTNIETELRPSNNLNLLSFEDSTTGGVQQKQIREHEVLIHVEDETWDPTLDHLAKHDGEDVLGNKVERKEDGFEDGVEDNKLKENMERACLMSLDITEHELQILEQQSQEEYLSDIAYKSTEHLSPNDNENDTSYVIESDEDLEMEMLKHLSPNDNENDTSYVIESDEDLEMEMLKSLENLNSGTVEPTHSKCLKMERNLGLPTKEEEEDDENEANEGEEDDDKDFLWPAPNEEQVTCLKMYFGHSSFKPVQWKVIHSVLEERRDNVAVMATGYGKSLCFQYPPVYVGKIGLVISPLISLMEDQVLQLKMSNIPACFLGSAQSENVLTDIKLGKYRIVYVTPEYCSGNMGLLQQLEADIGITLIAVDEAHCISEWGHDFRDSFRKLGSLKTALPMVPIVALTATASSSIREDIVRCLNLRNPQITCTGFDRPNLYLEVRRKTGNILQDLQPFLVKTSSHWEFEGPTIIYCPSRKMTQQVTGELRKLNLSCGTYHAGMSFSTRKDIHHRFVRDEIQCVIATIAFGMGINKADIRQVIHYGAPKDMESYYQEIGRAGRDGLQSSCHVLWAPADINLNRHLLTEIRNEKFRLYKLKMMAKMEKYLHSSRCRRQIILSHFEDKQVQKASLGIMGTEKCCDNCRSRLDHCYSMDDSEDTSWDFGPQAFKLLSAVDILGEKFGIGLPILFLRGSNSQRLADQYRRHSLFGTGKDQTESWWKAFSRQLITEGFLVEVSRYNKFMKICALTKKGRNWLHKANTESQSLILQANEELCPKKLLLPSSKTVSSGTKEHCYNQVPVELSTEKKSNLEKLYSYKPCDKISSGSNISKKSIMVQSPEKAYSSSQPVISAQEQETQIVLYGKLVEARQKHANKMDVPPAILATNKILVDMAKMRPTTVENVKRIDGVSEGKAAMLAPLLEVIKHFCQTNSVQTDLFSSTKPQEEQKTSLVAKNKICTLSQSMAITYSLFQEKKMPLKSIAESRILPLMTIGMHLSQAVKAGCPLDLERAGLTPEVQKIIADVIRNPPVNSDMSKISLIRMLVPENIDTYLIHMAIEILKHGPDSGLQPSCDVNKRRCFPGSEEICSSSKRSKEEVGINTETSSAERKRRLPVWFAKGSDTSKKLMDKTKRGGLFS
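Kinetic fluorescence helicase assay: unwinding of a quenched forked DNA duplex (100 nM final) with 2 mM ATP final raises red fluorescence (525/598 nm). Compounds sat 15 min at room temperature with 20 nM WRN beforehand.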
POLI inh – DNA polymerase iota (human) inhibition. 390,000 tested, 1% active. Potency, µM (titrated, usually from 115 µM), usual class: inhibitors. Pol iota fluorescent replication assay, 10 min. Q9UNA4
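Pol iota at 10 nM preincubated 15 min with compounds at room temperature; reaction started with fluorescent substrate, 50 nM final. Fluorescence read kinetically at 0 and 10 min; buffer-only wells as negative control.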
PI5P4Ka inh – blocks human PI5P4K alpha kinase activity | P48426 | PI5P4Kalpha enzyme, ADP-Glo luminescence, 60 min; hits give low values | max response, % | 330,000 tested, 1.2% active; active = max response of -50% or lower; inconclusive = between -30% and -50%; inactive = -30% or higher; note: value at the top dose of about 77 µM
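PI5P4Kalpha ADP-Glo assay; 5 microM ATP final; 60 min RT reaction; HEPES pH 7.4/EGTA/CHAPS, 5% DMSO; controls lacking substrate or enzyme; luminescent end-point.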
Pol kappa inh-1 – inhibitors of human DNA polymerase kappa. Q9UBT6. purified Pol kappa, fluorescent DNA synthesis assay, 10 min. Potency, µM (doses to about 107 µM), actives largely listed as inhibitors. 400,000 tested, 0.53% active. AID 588579
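Kinetic fluorescence readout at 0 and 10 min followed reaction start with substrate at 50 nM final. Beforehand, enzyme (10 nM Pol kappa) stood 15 min with compound at room temperature; buffer-only wells were negative controls.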
Pol eta inh-1 – DNA polymerase eta (human) inhibition. Q9Y253. recombinant Pol eta, fluorescent DNA replication assay. Potency, µM (doses to about 114 µM), usual class: inhibitors. 390,000 tested, 1.2% active
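Pol eta at 10 nM preincubated with compounds 15 min at room temperature; reaction started with fluorescent substrate (50 nM final) and read kinetically at 0 and 10 min.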
POLB inh – DNA polymerase beta (human) inhibition. Pol beta primer extension/strand displacement, fluorescence kinetic. 340,000 tested, 1.3% active. Potency, µM (highest dose often 114 µM), most hits filed as inhibitors
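Pol beta (10 nM) and compounds were preincubated 15 min at room temperature, then 50 nM substrate (final) started primer extension/strand displacement. Reads were taken at 0 and 10 min; concentration-response data were fitted to a four-parameter Hill equation.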
Pol kappa inh-2 – Pol kappa (human) inhibition, cherry-pick confirmation; Potency, µM, usual class: inhibitors; 920 tested, 76% active; shares compounds with Pol eta inh-1; AID 720501; purified Pol-kappa, fluorescent strand-displacement substrate
Pol eta inh-2 – Pol eta (human) inhibition, cherry-pick confirmation; shares compounds with Pol eta inh-1; Pol eta primer extension, TAMRA/BHQ fluorescence, 10 min; Potency, µM, actives largely listed as inhibitors; 2,600 tested, 64% active; AID 720502
WRN helicase inh-2 – WRN helicase inhibition, cherry-pick retest; shares compounds with WRN helicase inh-1; WRN helicase DNA unwinding, fluorescence kinetic; 610 tested, 63% active; AID 720497; Potency, µM (series often up to 57.1 µM), hits mostly inhibitors; note: nearly all actives have a fitted effect of over 65% in size
TO DNA binding – counter-screen for WRN helicase inhibitors: DNA binding; 610 tested, 10% active; shares compounds with WRN helicase inh-1; thiazole orange DNA binding displacement, fluorescence; Potency, µM (doses to about 57.1 µM), hits mostly inhibitors; AID 720499;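 note: drop in dye fluorescence marks compound binding to DNA; nearly all actives have a fitted effect of over 60% in size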
BLM helicase inh – blocks human BLM helicase in WRN counterscreen. shares compounds with WRN helicase inh-1. Recombinant BLM helicase DNA unwinding, red fluorescence. Potency, µM (series often up to 57.1 µM), usual class: inhibitors. 610 tested, 60% active. AID 720503; note: nearly all actives have a fitted effect of over 60% in size
Numbers stand for hits; n = inactive; u = inconclusive; x = no result given; [ ] = dose if it differs, or a comment. Unless noted, calls come from the whole dose curve; as a rule, active = well fitted curve in the direction sought with a large enough effect; inconclusive = small, poorly fitted or top-dose-only effect, or another doubt; inactive = no such curve, though single readings can be large; an effect the other way counts as inactive or inconclusive.

SMILES | WRN helicase inh-1 | POLI inh | PI5P4Ka inh | Pol kappa inh-1 | Pol eta inh-1 | POLB inh | Pol eta inh-2 | WRN helicase inh-2 | TO DNA binding | BLM helicase inh | others
N#Cc1c(-c2csc(-c3no[n+]([O-])c3C#N)c2)no[n+]1[O-] | x | x | x | x | x | x | u | u | n | u
O=C1C(=Cc2cn(-c3ccccc3)nc2-c2ccc(OCc3ccc(Cl)cc3)cc2)SC(=S)N1CCS(=O)(=O)O | 14µM | x | u | x | x | x | x | 11µM | u | 3.8µM
COC(=O)c1c(NC(=O)C2CC=CCC2C(=O)O)sc2c1CCCCC2 (centres undefined) | u | n | n | n | n | u | x | x | x | x
Cc1nc(SCc2c(Cl)cccc2Cl)nc(OC(=O)N(C)C)c1C | n | n | n | n | n | n | x | x | x | x
CCN(CC)c1ccc(/C=C2\C(=O)NC(=O)N(Cc3ccco3)C2=O)cc1 | 28µM | 20µM | -57 | 79µM | 22µM | u | u | u | n | u | Pol kappa inh-2=34
CNCC(N)C(=O)O (centres undefined) | x | x | x | n | x | x | x | x | x | x
O=C1NC(=O)N(c2ccccc2)C(=O)/C1=C\c1ccc([N+](=O)[O-])s1 | 28µM | u | -74 | 28µM | 10µM | u | 34 | u | n | 17µM
O=C1NC(=S)NC(=O)C12C(c1ccccc1)NC(=S)NC2c1ccccc1 (centres undefined) | n | 20µM | n | n | 50µM | n | u | x | x | x
Cc1cc(/C=C2\C(=O)NC(=O)N(c3ccc(Cl)cc3)C2=O)c(C)n1C | n | n | n | n | n | n | x | x | x | x
Cn1cccc1/C=C1\C(=O)NC(=O)N(Cc2ccccc2)C1=O | u | 22µM | -58 | 50µM | 35µM | u | u | u | n | u
CCCN(CCC)[C@@H]1CCc2c(OC)cccc2[C@@H]1C | x | x | x | n[19.4 µM] | x | x | x | x | x | x
O=C1NC(=O)C(=Cc2ccccc2[N+](=O)[O-])C(=O)N1 | 40µM | n | u | n | n | x | x | n | n | n
CC(C)C1C(=O)O[C@@H]2CCN3CC=C(COC(=O)[C@](C)(O)[C@]1(C)O)[C@H]23 (some centres undefined) | x | x | x | n | x | x | x | x | x | x
CC1=C(O)C(=O)C=C2C1=CC=C1C2(C)CCC2(C)C3CC(C)(C(=O)O)CCC3(C)CCC12C (centres undefined) | 25µM | 3.5µM | -72 | 32µM | 7.9µM | x | 34 | u | n | 22µM
C=CC1CN2CCC1CC2c1[nH]c2ccccc2c1CCO (centres undefined) | n | n | n | n | n | n | x | x | x | x
Cc1c(O)c(O)cc2c1CC=C1[C@]3(C)CC[C@]4(C)CC[C@@](C)(C(=O)O)CC4[C@]3(C)CC[C@]12C (some centres undefined) | x | x | x | n | x | x | x | x | x | x
O=C(O)Cn1cc(/C=C2\C(=O)NC(=O)N(c3ccc(Br)cc3)C2=O)c2ccccc21 | u | 32µM | n | n | u | n | x | n | n | 17µM
CCOC(=O)C1CCN(/C=C2/C(=O)NC(=S)N(c3cccc(OC)c3)C2=O)CC1 | n | n | n | n | n | n | x | x | x | x
C=CCc1cc(C=C2C(=O)N(C)C(=O)N(C)C2=O)cc(OCC)c1OCc1ccccc1 | 45µM | n | -55 | n | u | n | x | n | n | u
CCC1=CCN(CCc2c(C)[nH]c3ccccc23)CC1 | n | n | n | n | n | x | x | x | x | x
CCN1C[C@]2(C)CC[C@H](O)[C@@]34[C@@H]5C[C@@H]6[C@@H](OC)C[C@@](O)(C5[C@H]6O)[C@@H](C[C@@H]23)[C@@H]14 | x | n | x | x | n | n | x | x | x | x
CCCCN1C(=O)/C(=C/c2ccc(N(C)C)cc2)C(=O)N(Cc2ccco2)C1=O | 28µM | u | -64 | 25µM | 40µM | 22µM | x | u | n | 22µM
CCN(CC)CCCCN1c2ccccc2Oc2ccc(Cl)cc21 | x | x | x | n | x | x | x | x | x | x
CCc1ccc(N2C(=O)CC(=O)NC2=O)cc1 | n | n | n | n | n | n | x | x | x | x
NC1=C([N+](=O)[O-])C(c2ccc3c(c2)OCO3)c2c(c3ccccc3oc2=O)O1 (centres undefined) | n | n | n | n | n | n | x | x | x | x
SMILES | WRN helicase inh-1 | POLI inh | PI5P4Ka inh | Pol kappa inh-1 | Pol eta inh-1 | POLB inh | Pol eta inh-2 | WRN helicase inh-2 | TO DNA binding | BLM helicase inh | others
Cc1cc(/C=C2\C(=O)NC(=O)N(c3ccc(F)cc3)C2=O)c(C)n1-c1cccc(C(=O)O)c1 | n[11.6 µM] | 22µM | -50 | u | 22µM | 28µM | u | x | x | x | Pol kappa inh-2=38
CCOc1cc(C=C2C(=O)NC(=O)NC2=O)cc([N+](=O)[O-])c1O | x | x | x | x | x | n | x | x | x | x
Cc1cc(/C=C2\C(=O)NC(=O)N(c3ccccc3)C2=O)c(C)n1-c1ccc(C(=O)O)c(Cl)c1 | n[11.6 µM] | u | u | u | 10µM | 22µM | 34 | x | x | x | Pol kappa inh-2=19
CCCCN1C(=O)/C(=C\c2ccco2)C(=O)N(CCc2ccccc2)C1=O | 32µM | u | -82 | 25µM | 40µM | 8.9µM | x | u | n | 22µM
CN1C(=O)NC(=O)/C(=C/c2ccc([N+](=O)[O-])s2)C1=O | u | u | -56 | u | 22µM | u | 76 | x | x | x
O=C1NC(=S)NC(=O)C1=Cc1cccc2cc3ccccc3cc12 | u | 35µM | -70 | n | 50µM | n | u | u | n | u
Cc1ccccc1N1C(=O)NC(=O)/C(=C/c2ccc(N3CCOCC3)o2)C1=O | n | n | n | n | n | u | x | x | x | x
CCCCC(=O)N/N=C/c1c(O)n(Cc2ccco2)c(=O)[nH]c1=O | n | u | u | n | u | u | x | x | x | x
CN1C(=O)/C(=C\c2ccc(Br)s2)C(=O)NC1=S | 18µM | u | -77 | n | u | u | x | u | n | u
COc1ccc(OCC(=O)N2CCN(Cc3cccc(OC)c3OC)CC2)cc1 | x | n | x | n | n | n | x | x | x | x
CCOC(=O)c1ccc(N2C(=O)c3n[nH]c(-c4cccs4)c3C2c2ccc(OC)cc2OC)cc1 (centres undefined) | x | n | x | n | n | n | x | x | x | x
O=C1NC(=S)NC(=O)C12C(c1ccc(F)cc1)NC(=S)NC2c1ccc(F)cc1 (centres undefined) | n | n | n | n | 40µM | n | u | x | x | x
Cc1ccc(N=C(/N=C(\N)N[N+](=O)[O-])Nc2ccc(C)cc2)cc1 | n | n | n | n | n | x | x | x | x | x
